Screening results as filed in PubChem BioAssay.
In the library only some 3.5% were active in any assay of this set; here they are far more common.
FBW7 act: activators of human E3 ligase FBW7. AlphaScreen FBW7–phospho-cyclin E peptide binding, activator screen. normalized activity (activation), % at 26.1 µM. AID 1259310. hit rate 0.13% among 650,000; in the data active = normalized activity above about 1.9%;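 also: purified mutant Fbw7 with reduced substrate affinity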
Target sequence (Q969H0 whole entry, looked up): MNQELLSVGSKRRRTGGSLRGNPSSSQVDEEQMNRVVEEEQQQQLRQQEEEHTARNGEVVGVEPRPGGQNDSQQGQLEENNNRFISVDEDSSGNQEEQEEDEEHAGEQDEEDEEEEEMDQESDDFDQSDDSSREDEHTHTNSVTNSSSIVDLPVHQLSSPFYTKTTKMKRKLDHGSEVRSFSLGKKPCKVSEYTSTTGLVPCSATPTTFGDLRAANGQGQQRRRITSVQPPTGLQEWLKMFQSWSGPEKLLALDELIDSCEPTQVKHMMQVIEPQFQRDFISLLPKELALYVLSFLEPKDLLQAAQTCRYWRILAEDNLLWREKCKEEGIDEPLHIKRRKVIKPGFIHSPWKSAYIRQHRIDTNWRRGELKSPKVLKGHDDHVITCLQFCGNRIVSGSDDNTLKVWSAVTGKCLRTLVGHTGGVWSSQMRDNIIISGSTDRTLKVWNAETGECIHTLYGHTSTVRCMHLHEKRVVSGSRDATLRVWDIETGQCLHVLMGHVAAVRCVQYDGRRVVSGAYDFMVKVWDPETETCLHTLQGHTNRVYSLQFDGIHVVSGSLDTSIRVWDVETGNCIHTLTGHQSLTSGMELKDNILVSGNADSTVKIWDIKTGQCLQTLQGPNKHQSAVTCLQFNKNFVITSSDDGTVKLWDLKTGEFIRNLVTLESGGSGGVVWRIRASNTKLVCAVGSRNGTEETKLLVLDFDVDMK
GPR151 activ: activators of human GPR151 | Q8TDV0 | PathHunter beta-arrestin GPR151 cells, luminescence | activation, % at 11.2 µM | hit rate 1% among 650,000; in the data active = activation above about 4.9%;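 also: 0% = median of compound wells and 100% = cells with positive control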
MITF inh: blocks human microphthalmia-associated transcription factor. O75030. AlphaScreen MITF homodimerization, bead proximity signal. inhibition, % at 2.6 µM. hit rate 0.91% among 650,000; in the data active = inhibition above about 50%;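 also: 0% = vehicle wells with protein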
TEAD-YAP block: TEAD-YAP interaction inhibition; HEK-TIYL cells, TEAD-Gal4/YAP UAS-luciferase luminescence; inhibition, % at 9.12 µM; hit rate 1.4% among 640,000; in the data active = inhibition above about 32%;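 also: 0% = median of test compound wells and 100% = reference inhibitor wells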
GPR151 conf act: human GPR151 activation, confirmation screen; shares compounds with GPR151 activ; GPR151 PathHunter beta-arrestin cells, luminescence, 90 min; % of EA-reagent control over plate median; activation, % at 11.2 µM; 6,700 tested, under 10 active; AID 1508609;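 active = mean percent activation across replicates above the confirmation screen cutoff of 4.91%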
GPR119 counter: counter-screen for GPR151 activators: effect on human GPR119; shares compounds with GPR151 activ; activation, % at 11.2 µM; hit rate 0.3% among 6,700; GPR119 PathHunter beta-arrestin cells, luminescence, 90 min; 0 = compound-well median, 100 = enzyme-acceptor control;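 active = mean percent activation in the counterscreen above 29.09%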;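 also: counterscreen on off-target GPR119 to flag nonselective hits from the GPR151 activator screen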
* marks the source's active call; other numbers are inactive results; . = not tested or not shown.

SMILES | FBW7 act | GPR151 activ | MITF inh | TEAD-YAP block | GPR151 conf act | GPR119 counter
CCSc1nc(O)cc(=O)n1-c1ccccc1OC | 0.3 | -0.6 | 11.2 | 10.5 | . | .
COc1ccc(CCNc2nc(Nc3ccc(C(F)(F)F)cc3)nc3c2ncn3-c2ccsc2)cc1 | 0.0 | 1.4 | 3.6 | 10.9 | . | .
CCN1C(=O)/C(=C/c2ccc(OC)c(OC)c2)SC1=S | -0.2 | 0.3 | 3.1 | -0.8 | . | .
CC(C)CCNC(=O)c1noc2c1COc1ccccc1-2 | 0.1 | 6.6* | 2.6 | -71.7 | -0.8 | -18.0
CCOC(=O)CSc1nc2ccccc2[nH]1 | 0.1 | 1.0 | 13.6 | -5.7 | . | .
COc1cccc(C(=O)Nc2c3c(nn2C(C)(C)C)CSC3)c1 | 0.1 | 0.9 | 4.7 | 2.3 | . | .
CC(=O)NC(=S)Nc1ccc(NC(=O)COc2ccccc2[N+](=O)[O-])cc1 | 0.2 | -1.8 | 12.9 | 6.8 | . | .
O=[N+]([O-])c1cccc(Cn2cc(Cl)cn2)c1 | 0.3 | 1.3 | 12.8 | -3.9 | . | .
Cc1nc2ccc(S(=O)(=O)NC(CC(C)C)C(=O)NC3CCCCC3)cc2s1 (stereo unspecified) | 0.2 | -0.1 | 16.4 | 7.8 | . | .
COc1cc(/C=C(/C(=O)OCC(N)=O)c2ccc(-c3ccccc3)cc2)cc(OC)c1OC | -0.2 | 5.1* | 7.0 | 0.9 | -0.3 | -6.9
O=C(NCc1cccc(C(F)(F)F)c1)c1cccc(Nc2nccc3ccccc23)n1 | 0.2 | 5.5* | 2.2 | 1.6 | 0.1 | 5.6
O=C(NCc1cccc(C(F)(F)F)c1)c1cnc(NC2CCC(O)CC2)s1 (stereo unspecified) | 0.1 | 5.1* | 3.5 | 3.8 | -1.0 | 2.1
O=C(Nc1nc(C(=O)N2CCN(c3ccccc3)CC2)cs1)c1ccccc1 | -0.1 | -1.9 | 16.1 | 6.5 | . | .
CC(=O)c1c(C)[nH]c(C(=O)CN2C(=O)NC3(CCOc4ccccc43)C2=O)c1C (stereo unspecified) | -0.1 | 3.6 | -2.7 | 0.2 | . | .
NC(=O)c1oc2ccccc2c1NC(=O)c1ccc(Cl)cc1 | 0.0 | 0.0 | 5.8 | 4.5 | . | .
CCOc1cccc(CNn2cnnc2)c1OCc1ccccc1 | 0.0 | 5.5* | 3.1 | 2.2 | 0.9 | 8.9
N#C/C(=C\c1ccc(-c2nc3ccccc3s2)o1)C(N)=O | 0.0 | -1.7 | 9.0 | -39.8 | . | .
CC(C)(C)NC(=O)COC(=O)c1ccc(Oc2ccccc2)cc1 | 0.0 | -1.7 | -11.3 | -4.5 | . | .
COc1ccc(C(=O)Nc2cc(=O)n(C)c(=O)n2C)cc1 | -0.3 | 3.8 | 2.3 | -4.1 | . | .
O=C(NCC1CCCN(C(=O)C2CCCC2)C1)c1ccc(F)cc1 (stereo unspecified) | 0.2 | 7.3* | -9.2 | 5.3 | 0.7 | 1.8
Cc1cccc(CCNC(=O)NCc2noc3ccccc23)c1 | 0.0 | 14.5* | -4.6 | -14.2 | 0.3 | -1.4
COc1ccc(-c2[nH]ncc2CNC(C)CCn2cccn2)cc1F (stereo unspecified) | 0.0 | 0.4 | 10.1 | -10.8 | . | .
Cc1cc(CNC2CCN(Cc3ccccc3)CC2)c(C)n1CC(C)C | 0.1 | 6.8* | 48.5 | -1.5 | 0.9 | 13.5
c1ccc(CNc2ccnc(-c3ccccc3)n2)cc1 | 0.0 | 0.3 | -8.1 | -10.5 | . | .
O=C(Cn1c(-c2cccnc2)nc2ccccc21)N1CCCCCC1 | 0.1 | 5.6* | -4.5 | 10.0 | 0.0 | 2.3
SMILES | FBW7 act | GPR151 activ | MITF inh | TEAD-YAP block | GPR151 conf act | GPR119 counter
Cc1oc(-c2ccccc2Cl)nc1CSCC(=O)NC(C)(C)C | 0.0 | 5.2* | 5.1 | -23.4 | 0.6 | -1.2
CCNC(=O)/C(=C/c1cccc([N+](=O)[O-])c1)NC(=O)c1ccc(C)cc1 | 0.8 | 5.9* | 2.6 | -2.1 | 0.8 | -2.0
COc1ccc(Cn2nnnc2CN(CCCO)Cc2cc3cc(C)ccc3[nH]c2=O)cc1 | -0.1 | 6.7* | 12.9 | 6.9 | -1.3 | -14.4
CSc1ccccc1C(=O)Nc1ccccc1Cl | 0.0 | 8.2* | 6.3 | 9.6 | -1.2 | 5.3
O=c1c2cc3c(cc2nc(SCc2cccc(F)c2)n1Cc1ccco1)OCO3 | -0.1 | -0.9 | -5.2 | -3.0 | . | .
N#CCSc1nc2ccc(N3CCOCC3)cc2c(=O)n1Cc1ccccc1 | -0.1 | -0.5 | -5.7 | -38.0 | . | .
CCCN(CCC)CCCN1C(=O)C2C(C(=O)Nc3ccc(F)c(Cl)c3)C3C=CC2(O3)C1C(=O)NC1CCCC(C)C1C (stereo unspecified) | -0.2 | -0.9 | -7.0 | 2.2 | . | .
COc1cccc2ccc(CN3CCN(C4CCN(C(C)C)CC4)C(CCO)C3)nc12 (stereo unspecified) | -0.2 | 9.0* | -1.8 | -3.1 | -0.8 | -1.8
O=c1cc(CN2CCOCC2)c2cc3c(cc2o1)CCCC3 | -0.2 | -0.9 | 2.1 | 3.5 | . | .
COc1cccc2c3c([nH]c12)C1(CCN(CCCC#N)CC1)N(C=O)CC3 | -0.5 | 1.8 | 21.1 | 1.6 | . | .
Cc1cccc(C)c1-n1nnnc1SCC(=O)NCc1cccs1 | 0.1 | -0.6 | 9.8 | -0.8 | . | .
CCn1c(COc2cccc(C)c2)nnc1SCC(=O)Nc1cccc(C(=O)O)c1 | -0.1 | 6.3* | 4.0 | 0.1 | 0.4 | 3.3
Cc1ccc(C(=O)Nc2ccc3c(c2)OCCO3)cc1 | 0.2 | 1.3 | -19.3 | -0.3 | . | .
CCN(CC)C(=O)C1CCCN(c2nc(NC3CC3)c3ncn(C4CCCCC4)c3n2)C1 (stereo unspecified) | -0.3 | 1.9 | -0.7 | 28.5 | . | .
COCCCNCCn1cnc2c(N)ncnc21 | -0.1 | 7.2* | -7.0 | 3.3 | -1.0 | -1.6
CS(=O)(=O)N1CCN(Cc2ccccc2)CC1 | -0.1 | -0.8 | 3.6 | -4.7 | . | .
O=c1[nH]c2ccc(S(=O)(=O)Nc3ccccc3)cc2o1 | 0.1 | -1.0 | -8.9 | -39.2 | . | .
COc1cc(/C=N/NC(=O)CNc2cccc(C(F)(F)F)c2)cc(Br)c1O | 0.1 | 0.6 | -3.1 | -4.0 | . | .
O=S(=O)(CCc1ccccc1)NCC1(c2cccs2)CCCC1 | 0.1 | 5.2* | -2.7 | 1.9 | 0.0 | 0.3
CCN1C=CC=C/C1=C1\SC(=S)N(C)C1=O | 0.0 | 7.3* | 11.9 | 1.7 | -1.7 | -9.4
CC(C)Cc1cc(C(=O)Nc2cccc(Cl)c2)no1 | 0.0 | 0.4 | -24.3 | -47.8 | . | .
CN(C)c1cccc(C(=O)OCc2nnc(-c3ccccc3)o2)c1 | 0.0 | 6.6* | -2.3 | 3.5 | -0.7 | -0.9
COc1ccccc1/C=C/C(=O)OCC(=O)NC(=O)NC12CC3CC(CC(C3)C1)C2 | 0.1 | 5.5* | 16.4 | 0.8 | 0.9 | 4.0
Cc1ccc(Cl)cc1NC(=O)c1c(-c2c(Cl)cccc2Cl)noc1C | 0.5 | 6.0* | 15.8 | 3.6 | -0.4 | 2.2
COC(=O)c1c(NC(=O)CCCOc2ccc(C(C)(C)C)cc2)sc2c1CCC2 | 0.0 | 3.5 | 5.8 | -5.3 | . | .
COc1ccccc1N1C(=O)CC(Sc2nc(-c3ccccc3)c3cc(Cl)ccc3n2)C1=O (stereo unspecified) | -0.1 | 0.2 | -16.7 | 1.5 | . | .
Nc1nc(NC(=O)C(Cl)(Cl)Cl)nn1-c1ccccc1 | -0.8 | 7.0* | 24.6 | -4.9 | -0.3 | -14.1
CSCCC(NC(=O)C(Cc1ccccc1)NC(=O)CNC(=O)CNC(=O)OC(C)(C)C)C(=O)O (stereo unspecified) | -0.1 | -0.2 | 11.7 | 9.9 | . | .
